Screening data: PubChem, National Center for Advancing Translational Sciences (NCATS)
Hits are enriched below; roughly 11% of the tested compounds scored in any of these assays.
VP16 counter: inhibits Gal4-VP16 luciferase reporter, ROR gamma counter-screen. Drosophila S2 Gal4-VP16 UAS-luciferase, luminescence, 20 h. Potency, µM (top dose mostly 53.6 µM), for inactives: at the highest dose activity, negative = inhibition, hits mostly inhibitors. 310,000 compounds, 3.5% hits. AID 2546;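 further: Gal4-VP16 expression switched on by copper sulfate through the metallothionein promoter; potency means the concentration at half of the fitted maximal effect; on the % scale 0 is the no-effect control and ±100 the full control effect; nearly all actives have a fitted effect of over 50% in size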
SW480 rereplic: inducers of DNA re-replication in SW480 colon cancer cells; SW480 DNA re-replication, Hoechst DNA content imaging, 48 h; Potency, µM (doses to about 46.1 µM), for the others: top-dose re-replication activation, hits mostly activators; 340,000 compounds, 1.8% hits; AID 624297; further: potency means the concentration at half of the fitted maximal effect; % of control where 0% means no effect; nearly all actives have a fitted effect of over 55% in size
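Per well, 250 cells were exposed to pinned compound for 48 hr. Nuclear DNA was visualised with Hoechst (40 min, 37 C) and total object intensity recorded by fluorescence scanning.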
RORgamma inh: inhibitors of mouse ROR gamma transcriptional activity; P51450; Drosophila S2 Gal4-RORgamma UAS-luciferase reporter, 20 h; Potency, µM (titrated, usually from 53.6 µM), without a hit: at the top dose activity change, negative = inhibition, actives largely listed as inhibitors; 310,000 compounds, 5.4% hits; AID 2551; further: potency means the concentration at half of the fitted maximal effect; on the % scale 0 is the no-effect control and ±100 the full control effect; nearly all actives have a fitted effect of over 60% in size
Target sequence (P51450 whole entry, looked up, the tested form may be a part): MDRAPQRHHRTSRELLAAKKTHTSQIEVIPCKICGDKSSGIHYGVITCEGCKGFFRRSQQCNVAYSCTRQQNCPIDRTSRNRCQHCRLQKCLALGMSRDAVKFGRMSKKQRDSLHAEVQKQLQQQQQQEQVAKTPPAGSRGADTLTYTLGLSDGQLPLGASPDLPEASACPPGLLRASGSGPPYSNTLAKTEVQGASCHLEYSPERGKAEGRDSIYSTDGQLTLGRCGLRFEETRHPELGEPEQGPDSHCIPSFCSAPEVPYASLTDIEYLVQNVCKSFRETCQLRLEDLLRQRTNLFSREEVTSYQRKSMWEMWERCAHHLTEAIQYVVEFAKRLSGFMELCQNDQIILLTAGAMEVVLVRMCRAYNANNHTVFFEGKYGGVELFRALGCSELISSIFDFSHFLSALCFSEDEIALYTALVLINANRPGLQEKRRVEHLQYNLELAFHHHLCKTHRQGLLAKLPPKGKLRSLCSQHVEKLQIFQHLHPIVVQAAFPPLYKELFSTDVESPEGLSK
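Compounds are pin-transferred onto Drosophila Schneider cells expressing a copper-inducible Gal4–ROR gamma transactivation domain fusion. After 1 hr, copper sulfate is added to 700 uM final; luciferase is read 20 hr later.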
IL1B secr inh: inhibitors of inflammasome signaling (IL-1 beta secretion) | THP-1 LPS/ATP IL-1B secretion, AlphaLISA, 16 h; stronger effect = lower value | activity change, % at 57.5 µM | 360,000 compounds, 4.7% hits | AID 743279; in the data active means activity change below about -50%; inconclusive means mostly about -30% to -49%; further: on the % scale 0 is the no-effect control and ±100 the full control effect
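THP-1 cells pretreated 1 hr with compounds (up to 57.5 uM final), then stimulated with LPS (250 ng/mL final) plus ATP (1.25 mM final); secreted IL-1B measured by AlphaLISA after 16 hr, decreased signal indicating inhibition.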
MCF10A rerep: induces DNA re-replication in MCF 10a normal breast cells | MCF 10A DNA re-replication, Hoechst nuclear intensity, 48 h | Potency, µM (series often up to 46.1 µM), without a hit: top-dose activity, positive = re-replication, hits mostly activators | 350,000 compounds, 2.9% hits | AID 624296; further: potency means the concentration at half of the fitted maximal effect; % of control where 0% means no effect; nearly all actives have a fitted effect of over 50% in size
* = called active by the depositor; u = inconclusive; x = no result given; [ ] = another dose, or the depositor's remark. Unless noted, the call rests on the fitted dose curve; in most records, active means well fitted curve in the direction sought with a large enough effect; inconclusive means small, poorly fitted or top-dose-only effect, or another doubt; inactive means no such curve, though single readings can be large; an effect the other way counts as inactive or inconclusive.

SMILES | VP16 counter | SW480 rereplic | RORgamma inh | IL1B secr inh | MCF10A rerep
CCOc1ccc(Nc2oc(-c3ccco3)nc2C#N)cc1 | -4% | -2% | 22%[10 µM] | u | u
Cc1csc(NC(=S)NC(=O)c2ccccc2)n1 | 3.2µM* | -6% | 2µM* | 19 | -7%
O=C(c1cccc(Cl)c1)N1CCN(c2ccccn2)CC1 | -5% | 0% | -12% | 0 | 5%
COCC(=O)Nc1ccc2c(c1)[C@@H]1C[C@H](CC(=O)OC)O[C@@H](CO)[C@@H]1O2 | x | x | x | 19 | x
CN(C)c1ccc(/C=C/c2nc3ccccc3s2)cc1 | 4µM* | 9.2µM* | 0.32µM* | -25 | u
CNC(=O)c1ccsc1NC(=O)c1ccc(S(=O)(=O)N2CCCc3ccccc32)cc1 | -11% | 9% | u | -18 | 23%
CN(Cc1ccccc1)c1oc(-c2ccco2)nc1C#N | 13% | -10% | -7% | -71* | 13%
COc1ccc(C(=O)OCC(=O)NC2CC2)cc1 | x | x | x | 13 | x
O=C(CNC(=O)c1ccc(Cl)cc1Cl)OCCOc1ccccc1F | x | 1% | x | -10 | 2%
CC1(C)CC(N=C=O)CC(C)(CN=C=O)C1 (configuration not stated) | 1% | x | 1% | x | x
C[C@]12c3[nH]c4ccc(Cl)cc4c3CCN1C(=O)[C@@H](CC(=O)NCc1cccc(C(F)(F)F)c1)C[C@@H]2C(=O)N1CCOCC1 | x | u | x | -56* | u
N#C/C(=C/c1ccc(O)c([N+](=O)[O-])c1)C(=O)Nc1ccccc1 | -4% | 6.5µM* | u | -2 | 4.6µM*
COc1ccccc1C1=NN(C2=NN=C(N)Cc3ncnn32)C(O)(C(F)(F)F)C1 (configuration not stated) | -7% | 56% | u | u | 0.58µM*
C=CCn1c(SC(F)F)nc2scc(-c3ccco3)c2c1=O | 5µM* | 20% | u | u | 2.9µM*
COC(=O)Nc1nc2c(s1)CCCC2 | 9% | -8% | u | -1 | -6%
O=C(O)c1cccnc1SC1CC(=O)N(c2ccccc2)C1=O (configuration not stated) | 1% | -14% | -2% | 5 | 0%
O=C(CNCC1CCCCC1)Nc1ccc(OC(F)(F)F)cc1 | -3% | 12% | 16% | -101* | u
COc1ccccc1CNC(=O)[C@H](C)NC(=O)C1CCN(C(=O)[C@@H]2CCCN2C(=O)OC(C)(C)C)CC1 | -1% | u | 25% | -12 | 1%
CCOC(=O)C1=C[C@@H](C(C)(C)C)N(S(=O)(=O)c2ccc(C)cc2)[C@H]1c1ccc(C)cc1 | x | x | x | 51 | x
CCC(CN(C)C)Oc1cc(NCc2ccccc2)c2ncn(C(C)C)c2c1 (configuration not stated) | x | 18µM* | x | 15 | u
Cc1noc(C)c1COc1ccccc1C(=O)NC(C)CCc1ccccc1 (configuration not stated) | x | 4.1µM* | x | 12 | -1%
COC(=O)[C@]1(C)N[C@H](CN(C)S(=O)(=O)c2ccc(-c3ccccc3)cc2)[C@@H]2C(=O)N(C)C(=O)[C@@H]21 | x | -2% | x | -4 | 3%
c1ccc(CN(CCN2CCOCC2)Cc2ccccc2)cc1 | x | 5% | x | 7 | 6%
CCc1cccc(NC(=O)Cn2c3[n+](c4ccc(C(F)(F)F)cc42)CCCCC3)c1 | -1% | 4% | 2% | -68* | 10%
Cc1ccc(NC(=O)NCC2CCN(Cc3cccc(Cl)c3)CC2)c(Cl)c1 | -6% | 19% | -13% | -51* | 10%
COc1ccc(S(=O)(=O)n2nc(OC(=O)c3c(-c4ccccc4Cl)noc3C)cc2N)cc1 | -14% | -4%[9.22 µM] | 17% | -24 | 1.6µM*
Cc1ccsc1/C=N\NC(=O)c1ccc2c(c1)OCO2 | u | -5% | 7.1µM* | 0 | 9%
CC(OC(=O)CCc1ccccc1)C(=O)Nc1ccc(Cl)cn1 (configuration not stated) | x | -4% | x | 10 | 0%
NC(=O)CSc1nc2c(c(=O)n1-c1ccccc1)C1(CCCCC1)Cc1ccccc1-2 | -10% | 6% | -23% | -53* | u
COc1ccc(Cl)cc1NC(=O)c1cccc(S(=O)(=O)Nc2c(C)n(C)n(-c3ccccc3)c2=O)c1 | x | -19% | x | 9 | -1%
